A short description of assay [1]: qHTS Screen of the MIPE 4.0 Collection Against Ewings Sarcoma (TC32) (AID 1259256). Also: nearly all actives have a fitted effect of over 45% in size. Also: potency is read from the fitted curve at half-maximal effect. An outline of the steps:
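Cells plated in serum-containing RPMI (5% FBS) and treated with compound dilutions for 48 h. Readout luminescent viability; normalization relied on vehicle (no inhibition) and media-only columns (full inhibition).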
For orientation: qHTS replaces the single test concentration by a dilution series.

Assay [2] in a line: P-glycoprotein substrates identified in KB-8-5-11 adenocarcinoma cell line, qHTS therapeutic library screen (AID 1346987). Also: nearly all actives have a fitted effect of over 65% in size. Also: potency is read from the fitted curve at half-maximal effect. An outline of the steps: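 KB-8-5-11: colchicine-selected sub-line of KB-3-1 over-expressing P-gp; assay medium lacked colchicine. 72 h drug exposure at 37 degree C, CellTiter-Glo.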
Assay [3] can be described thus: Identifying Small Molecule Inhibitors of Pancreatic Cancer Stem Cells (SN12C, Adherent) (AID 1259358).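 Also: cell survival measured after 48 h of compound exposure.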 Also: potency is read from the fitted curve at half-maximal effect. The procedure, abridged:
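Pre-formed 14-day tumor spheroids or adherent cells dosed and incubated 48 h, 37C, 5% CO2. Viability assessed by CellTiter-Glo.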

A short description of assay [4]: Identifying Small Molecule Inhibitors of Pancreatic Cancer Stem Cells (SN12C, Spheroid) (AID 1259360). Also: potency is read from the fitted curve at half-maximal effect. As to conditions: Potency: SN12C spheroid viability. An outline of the steps: (§1)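 Cytotoxicity read by CellTiter-Glo luminescence after 48 h compound exposure at 37C; percent activity scaled between DMSO-treated cells and cell-free wells. Spheroid formats used cells pre-formed 14 days in stem cell media on hydrogel.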

A short description of assay [5]: Identifying Small Molecule Inhibitors of Pancreatic Cancer Stem Cells (A2780, Spheroid) (AID 1259357).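 Also: compound exposure lasted 48 h before the ATP luminescence read.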 As to conditions: Potency: A2780 spheroid viability. An outline of the steps:
as §1

Assay [6] can be described thus: Identifying Small Molecule Inhibitors of Pancreatic Cancer Stem Cells (Panc1, Spheroid) (AID 1259359).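 Also: potency is read from the fitted curve at half-maximal effect; compound exposure lasted 48 h before reading.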 As to conditions: Panc1 spheroid cancer stem cell viability. An outline of the steps: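 Endpoint: ATP-based luminescence, 48 h drug exposure. Bortezomib at 9.2 uM final as full-kill control; DMSO vehicle as negative control; activity normalized between vehicle and cell-free wells.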

A short description of assay [7]: P-glycoprotein substrates identified in KB-3-1 adenocarcinoma cell line, qHTS therapeutic library screen (AID 1346986). Also: nearly all actives have a fitted effect of over 60% in size.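 Also: potency is read from the fitted curve at half-maximal effect; potency is for cytotoxicity meaning loss of cell viability.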 The procedure, abridged:
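Counter-screen: cherry-picked hits retested in the KB pair and in HEK-293 pcDNA/MDR-19 cells ± tariquidar. Primary screen used 72 h CellTiter-Glo viability in KB-3-1 and KB-8-5-11.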

Several values for one entry are separate records, joined by “and”; a condition that tells them apart may be missing. Identical values can stand only once. Inconclusive results are not listed. More than one record can exist for a structure, and the calls need not agree. Activity calls are given as the source filed them. Calls follow the shape of the dose curve; as a rule, active = well fitted curve in the direction sought with a large enough effect; inconclusive = small, poorly fitted or top-dose-only effect, or another doubt; inactive = no such curve, though single readings can be large; an effect the other way counts as inactive or inconclusive.

Regarding `COC(=O)N[C@H](C(=O)N1CCC[C@@H]1c1ncc(-c2ccc(-c3ccc(-c4cnc([C@@H]5CCCN5C(=O)[C@@H](NC(=O)OC)C(C)C)[nH]4)cc3)cc2)[nH]1)C(C)C`, the Potency in assay [1] was 26.4 µM (active). For the same molecule, the Potency entry in assay [2] was “inactive”.
On to `Cc1ccccc1C(C(=O)NC1CCCCC1)N(C(=O)Cn1ccnc1C)c1cccc(F)c1` (stereo unspecified), for which the Potency in assay [1] was 8.33 µM (active). Moreover, in assay [2], the Potency entry was “inactive”.
On the same counts, the results for `O=C(NCc1ccccc1)c1csc(Nc2ccncn2)n1` are 18.7 µM (active) and “inactive”.
The matching figures for `CCC(=O)O[C@]1(C(=O)CO)CC[C@H]2[C@@H]3CCC4=CC(=O)CC[C@]4(C)[C@@H]3CC[C@@]21C`: “inactive” and “inactive”.
The matching figures for `O=C(O)C=Cc1ccc(O)c(O)c1`: 20.9 µM (active) and “inactive”.
As to `Cn1c(N2CCCCS2(=O)=O)nc(C(=O)NCc2ccc(F)cc2)c(O)c1=O`, the Potency in assay [1] was 23.5 µM (active). Also, the Potency result in assay [2] was “inactive”.
Turning to `Cc1ccc(C(=O)Nc2cccc(C(F)(F)F)c2)cc1Nc1nc(-c2cccnc2)nc2c1cnn2C`, the Potency in assay [1] was 13.2 µM (active). Further, in assay [2], the Potency result is “inactive”.
On the same counts, the results for `CC[C@]1(O)C[C@@H]2CN(CCc3c([nH]c4ccccc34)[C@@](C(=O)OC)(c3cc4c(cc3OC)N(C=O)[C@@H]3C45CCN4CC=C[C@](CC)([C@H]45)[C@@H](OC(C)=O)[C@]3(O)C(=O)OC)C2)C1` (stereo partly specified) are “inactive” and “inactive”.
In the case of `NC1=N[C@@]2(c3cc(NC(=O)c4ccc(F)cn4)ccc3F)COC[C@@H]2CS1`, the Potency result in assay [1] and in assay [2] was “inactive” throughout.
For `O=C(CCc1ccc(O)cc1)c1c(O)cc(O)cc1O[C@@H]1O[C@H](CO)[C@H](O)[C@H](O)[C@H]1O`, the Potency result in assay [1] and in assay [2] was “inactive” each time.
In the case of `O=C1C[C@@H](c2ccc(O)cc2)Oc2cc(O)cc(O)c21`, the Potency entry in assay [1] and in assay [2] was “inactive” each time.
With `C[C@]12CC[C@@H]3c4ccc(O)cc4CC[C@H]3[C@H]1C[C@@H](O)[C@H]2O`, in assay [1], the Potency is 26.4 µM (active). Moreover, the Potency entry in assay [2] is “inactive”.
Turning to `Oc1ccc(C2=Cc3ccc(O)cc3OC2)cc1`, the Potency in assay [1] is 2.64 µM (active); in assay [2], 9.35 µM (active) and 6.51 µM (active).
For the molecule `O=c1cc(CN2CCOCC2)occ1OCCCCCSc1ccnc2cc(C(F)(F)F)ccc12`, the figures for the Potency in assay [1] and in assay [2] were 18.7 µM (active) and 10.3 µM (active), respectively.
On the same counts, the results for `Cn1cc(C=C2C(=O)Nc3cccnc32)c2ccccc21` are “inactive” and “inactive”.
For `CCc1ccc(C=C2SC(=S)NC2=O)cc1`, the Potency entry in assay [1] and in assay [2] was “inactive” each time.
As to `CCCCCN(C)CCC(O)(P(=O)(O)O)P(=O)(O)O`, in assay [1], the Potency result was “inactive”.
The same measure, in the same setting: then `Clc1ccc(C(c2ccc(Cl)cc2)n2cc[n+](CC(OCc3ccc(Cl)cc3Cl)c3ccc(Cl)cc3Cl)c2)cc1` (stereo unspecified), with 20.9 µM (active).
Consider `CC1=C(/C=C/C(C)=C/C=C/C(C)=C/C(=O)Nc2ccc(O)cc2)C(C)(C)CCC1`, for which the Potency result in assay [3] is “inactive”. In addition, in assay [4], the Potency is 23.5 µM (active).
Turning to `COc1cc(Nc2ncc(F)c(Nc3ccc4c(n3)NC(=O)C(C)(C)O4)n2)cc(OC)c1OC`, the Potency entry in assay [5] was “inactive”. Further, in assay [2], the Potency was 2.59 µM (active) and 18.4 µM (active) and inactive.
Consider `N#Cc1ccc(NC(=O)Nc2ccccc2Br)c2n[nH]nc12`, for which the Potency result in assay [3] and in assay [2] was “inactive” each time.
As to `CC(=O)Nc1ccc([C@H](C)C(=O)Nc2ncc(C(C)C)s2)cc1`, the Potency in assay [6] is 8.33 µM (active); in assay [2], 3.72 µM (active) and 3.66 µM (active).
For `CCN(CC)CCOc1ccc(C(=C(Cl)c2ccccc2)c2ccccc2)cc1`, the Potency result in assay [7] and in assay [2] was “inactive” throughout.
Consider `COc1cc2ncnc(-n3nc(-c4ccccn4)nc3N)c2cc1OC`, for which the Potency entry in assay [5] and in assay [7] was “inactive” in each case. The Potency in assay [3] is 5.9 µM (active); in assay [2], “inactive and 10 µM (active)”.
Turning to `CN(C)C1CCN(C(=O)c2ccc(NC(=O)Nc3nc(N4CCOCC4)nc(N4CCOCC4)n3)cc2)CC1`, the values for the Potency in assay [3] and in assay [2] were 0.0074 µM (active) and 14.8 µM (active), respectively.
On to `CC(C)[C@H](CO)Nc1nc(Nc2ccc(C(=O)O)c(Cl)c2)c2ncn(C(C)C)c2n1`, for which the Potency result in assay [4], in assay [7] and in assay [2] was “inactive” in each case.
For the molecule `OC[C@H]1O[C@@H](n2cnc3c2NC=NC[C@@H]3O)C[C@H]1O`, the Potency entry in assay [5], in assay [3], in assay [4] and in assay [2] was “inactive” throughout.
Regarding `Clc1ccc(-c2nc3sccn3c2C=NOCc2ccc(Cl)c(Cl)c2)cc1`, the Potency entry in assay [3], in assay [4] and in assay [2] was “inactive” each time.
Regarding `CCOC1OC(=O)C[C@H]1NC(=O)[C@@H]1CCCN1C(=O)[C@@H](NC(=O)c1ccc(N)c(Cl)c1)C(C)(C)C` (stereo partly specified), the Potency entry in assay [7] and in assay [2] was “inactive” each time.
Regarding `COc1ccc(-c2nc(N3CCOCC3)c3sc(CN(C)c4ncc(C(=O)NO)cn4)cc3n2)cn1`, the Potency is 0.164 µM (active) in assay [7]; 20.9 nM (active) and 231 nM (active) in assay [2].
As for `O=c1c(O)c(-c2ccc(O)cc2)oc2cc(O)cc(O)c12`, the Potency result in assay [7] and in assay [2] was “inactive” in each case.

Values taken from PubChem BioAssay (NCATS).
